The list is not random: actives were taken first. Their share in the collection is about 3.3%.
BoNT-F LC inh: BoNT/F light chain protease inhibitors, primary screen, biochemical, flow cytometry, MLPCN library | AID 588497, 2011 | 360,000 compounds, 0.22% hits | inhibition, % at 10 µM | Multiplex microsphere protease cleavage assay; in the data active means inhibition above about 35%, passing the limit was not always enough; inconclusive means no clear call, values can overlap the other calls; further: plate controls were buffer without enzyme for full effect and enzyme alone for no effect
PriA SSB inh: inhibitors of Klebsiella pneumoniae PriA binding to SSB C-terminal tail, primary screen, biochemical, AlphaScreen | PriA–SSB C-terminal tail interaction (Klebsiella pneumoniae) | AlphaScreen SSBct-PriA binding, biotinylated peptide | inhibition, % at 33 µM | 430,000 compounds, 0.6% hits | AID 1272365, 2023; in the data active means inhibition mostly above about 37%, no sharp cut-off; inactive means mostly below about 20%;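 further: plate controls were negative control peptide for no effect and reference peptide for full effect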
MazF activator: activators of E. coli MazEF toxin-antitoxin RNase, primary screen, biochemical, fluorescence, uHTS; activation, % at 20 µM; FAM/BHQ RNA-DNA oligo cleavage fluorescence, 5 h; AID 504720, 2011; Endoribonuclease toxin MazF (Escherichia coli (strain K12)), P0AE70; 350,000 compounds, 0.32% hits; in the data active means activation above about 50%
Autofluor counter: counter-screen for toxin protease inhibitors: compound fluorescence; 360,000 compounds, 3.1% hits; compound autofluorescence counterscreen, microsphere flow cytometry; active compounds read high; fluorescence intensity (test concentration not listed); in the data active means fluorescence intensity above about 16000; inconclusive means no clear call, values can overlap the other calls
Anthrax LF inh2: Bacillus anthracis LF protease inhibitors, primary screen, biochemical, multiplex microsphere, MLPCN library; Lethal factor (Bacillus anthracis), P15917; inhibition, % at 10 µM; 360,000 compounds, 0.12% hits; multiplex microsphere protease cleavage assay; further: plate controls were buffer without enzyme for full effect and enzyme alone for no effect
Target sequence (P15917 whole entry, looked up): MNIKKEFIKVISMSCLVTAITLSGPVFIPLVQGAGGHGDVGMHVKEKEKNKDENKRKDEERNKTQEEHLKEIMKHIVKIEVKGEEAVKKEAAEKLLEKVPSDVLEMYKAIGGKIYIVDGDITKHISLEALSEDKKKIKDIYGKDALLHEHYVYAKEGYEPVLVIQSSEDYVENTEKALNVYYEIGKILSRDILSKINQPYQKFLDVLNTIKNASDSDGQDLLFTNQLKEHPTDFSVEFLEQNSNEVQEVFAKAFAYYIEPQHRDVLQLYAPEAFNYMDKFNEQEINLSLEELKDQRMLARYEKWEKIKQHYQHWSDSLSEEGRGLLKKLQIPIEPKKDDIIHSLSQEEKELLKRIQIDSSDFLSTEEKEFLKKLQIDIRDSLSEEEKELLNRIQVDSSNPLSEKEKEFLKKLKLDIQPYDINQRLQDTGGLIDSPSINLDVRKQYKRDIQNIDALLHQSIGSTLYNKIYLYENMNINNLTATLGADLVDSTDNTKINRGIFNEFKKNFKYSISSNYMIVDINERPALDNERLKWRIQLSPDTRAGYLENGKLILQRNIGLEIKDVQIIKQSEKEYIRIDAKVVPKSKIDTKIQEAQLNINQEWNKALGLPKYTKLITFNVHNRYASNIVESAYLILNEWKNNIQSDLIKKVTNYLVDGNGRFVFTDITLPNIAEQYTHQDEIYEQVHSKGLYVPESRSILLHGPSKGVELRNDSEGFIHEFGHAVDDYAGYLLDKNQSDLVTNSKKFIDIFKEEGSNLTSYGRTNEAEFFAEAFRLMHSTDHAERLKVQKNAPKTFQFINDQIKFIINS
BoNT A protease: BoNT/A light chain protease inhibitors, primary screen, biochemical, flow cytometry, MLPCN library. Botulinum neurotoxin type A light chain protease (Clostridium botulinum A str. ATCC 3502). multiplex microsphere protease substrate cleavage. inhibition, % at 10 µM. 360,000 compounds, 0.17% hits. AID 588499, 2011; further: plate controls were buffer without enzyme for full effect and enzyme alone for no effect
* marks the source's active call; other numbers are inactive results; ? = inconclusive; · = not tested or not shown. Unless noted, no stated cut-off is given here; in the data, active means inhibition above about 30%; inconclusive means no clear call, values can overlap the other calls; inactive means below that.

SMILES	BoNT-F LC inh	PriA SSB inh	MazF activator	Autofluor counter	Anthrax LF inh2	BoNT A protease
CC(C)OC(=O)/C(C#N)=C/c1ccc(-c2ccc(SC(F)F)cc2)o1	-8	-9	140*	2472	0	1
O=C(OCc1ccc(F)cc1)c1ccc2c(c1)-c1ccccc1C2=O	10	1	-1	2485	2	3
O=C(CC1CCCC1)NCCn1ncc2c(=O)n(Cc3ccc(F)cc3)cnc21	·	-11	·	·	·	·
CCn1c(=N)n(CC(O)c2ccco2)c2ccccc21 (configuration not stated)	-19	-6	-12	28325*	-2	-11
COc1ccc(/C=C2\CC/C(=C\c3ccc(OC)c(OC)c3)C2=O)cc1OC	-4	3	-3	6628	1	0
COc1cc(C(=O)N2CCC(NC(=O)C(Cc3ccccc3C)NC(C)=O)CC2)cc(OC)c1OC (configuration not stated)	-2	1	-4	21354*	1	?
COc1ccc(N2CC(C(=O)NCCCN3CCOCC3)CC2=O)cc1 (configuration not stated)	2	4	3	23842*	1	0
CC(=O)c1ccc(-n2c(C)ccc2-c2ccccc2)cc1	-2	-6	-5	23002*	-6	1
CC(C)(C)c1ccc(OCCNC(=O)c2ncn[nH]2)cc1	?	57*	2	3759	-10	0
CC(=O)Nc1ccc(Cl)c(C(N)=O)c1	-2	-11	-5	19829*	0	-1
C/C(C=NNC(=O)c1cc(-c2ccccc2)nc2ccccc12)=C\c1ccco1	·	28	·	·	·	·
COc1ccc(N/C=C(\C#N)c2nc3ccccc3n2C)c(OC)c1	-9	14	-24	18044*	-1	-3
NS(=O)(=O)c1ccc(N2C(=O)C=CC2=O)cc1	·	-5	·	·	·	·
CCc1c(C)c2ccc(OCC(=O)OC)cc2oc1=O	-10	-23	-4	17530*	-5	?
COC(=O)c1cc(COc2ccc3c4c(c(=O)oc3c2)CCCC4)c(C)o1	-14	-11	7	9343	-3	-1
Cc1cccc2nc(=S)n(C(=O)c3ccco3)n12	14	0	7	15901	-29	12
COc1ccc(/C=N/NC(=O)c2cc(C34CC5CC(CC(C5)C3)C4)[nH]n2)cc1OC	40*	·	-1	2286	1	3
CC1(C)NC(=O)N(CCOCCSc2ccccc2)C1=O	-6	-7	-1	24307*	0	-3
Cc1ccc(-n2c(Cn3nc(C(F)(F)F)cc3C)n[nH]c2=S)cc1	-6	-8	-1	17459*	-4	?
O=C(Nc1ccccc1N1CCOCC1)C1CCCO1 (configuration not stated)	-7	0	1	3643	-2	0
O=C(OCCN1C(=O)c2cccc3c(N4CCOCC4)ccc(c23)C1=O)c1ccc(Cl)cc1Cl	19	-9	-802	4710	24	51*
Cc1cc2c(c(SCC(=O)N(C)c3ccccc3)n1)C(=O)OC2	22	-6	3	4182	-2	1
Cc1nc2nc(Cc3ccccc3)nn2c(C)c1Cl	3	-7	0	22300*	-3	3
Cn1nc(C2CCCN(C(=O)Cn3c(=O)oc4ccccc43)C2)n(-c2ccccc2)c1=O (configuration not stated)	·	-7	·	·	·	·
CN1C(=O)c2cccc(NC(=O)c3ccn(C)n3)c2C1=O	·	11	·	·	·	·
SMILES	BoNT-F LC inh	PriA SSB inh	MazF activator	Autofluor counter	Anthrax LF inh2	BoNT A protease
COC(=O)c1ccc(NC(=O)C[n+]2ccccc2C)cc1	-32	1	8	4007	5	-1
O=S(=O)(c1ccccc1F)N1CCN(c2cc(C(F)(F)F)ncn2)CC1	·	-4	·	·	·	·
CN1CCN(c2nc3ccc(NS(=O)(=O)c4ccc(Cl)s4)cc3s2)CC1	·	-5	·	·	·	·
O=C(NCCCn1ccnc1)c1cc2n(n1)CCCO2	·	34*	·	·	·	·
O=C1CC(c2cccc(Cl)c2)C(n2cncn2)C(=O)C1C1NCCc2ccccc21 (configuration not stated)	5	-17	2	4641	1	0
C=CCn1c(SCc2csc(C)n2)nc2sc3c(c2c1=O)CC[C@H](C)C3	·	-1	·	·	·	·
O=C(COc1ccc(Br)cc1)Nc1ccc(-c2nnc(-c3ccco3)o2)cc1	-8	0	-5	21839*	1	-7
CCOC(=O)N1CCN(C(=O)CSCC(=O)Nc2nc(-c3ccc(Cl)s3)cs2)CC1	-1	-22	3	22328*	0	1
Cc1ccc2cc(C)c(N3CCN(c4ccccn4)CC3)nc2c1	-3	-13	-11	23535*	-4	0
COCCCNC(=S)N/N=C/c1ccccc1O	?	·	8	4308	-19	2
CCc1noc(C)c1C(=O)NCCc1ccc(S(N)(=O)=O)cc1	5	-7	-8	?	0	2
Cn1c(SCc2ccccc2)nnc1-c1ccncc1	-1	4	0	24601*	3	?
O=C(OCCN1C(=O)c2cccc3c(N4CCOCC4)ccc(c23)C1=O)c1ccccc1Br	·	-15	·	·	·	·
C#CCn1c(S(=O)(=O)Cc2ccc(C)cc2)nc(-c2ccccc2)c1-c1ccccc1	14	-1	3	17325*	-2	11
CN(C)c1ccc(CN(C(=O)COc2ccccc2)C2CCS(=O)(=O)C2)cc1 (configuration not stated)	-6	-10	-8	16811*	-2	-2
CC(C)(C)OC(=O)N1CCN(Cc2csc(N)n2)CC1	·	-12	·	·	·	·
CC(=O)NS(=O)(=O)c1ccc(NC(=O)c2ccccc2F)cc1	-2	-11	1	23846*	-3	-1
Cc1noc(C)c1CS(=O)(=O)c1ccc(Br)cc1	-1	5	-5	10237	2	0
O=P(Cc1ccccn1)(c1ccccc1)c1ccccc1	-3	9	3	24061*	-3	-2
N=c1oc2ccc3ccccc3c2cc1-c1nc(-c2ccccc2)cs1	23	-8	-38	7671	32*	34*
O=C(O)C=C1CCN(c2ncc(C(F)(F)F)cc2Cl)CC1	2	-8	10	6834	-9	-1
O=C(CCc1ccc(C(F)(F)F)cc1)N(Cc1ccsc1)Cc1ccco1	·	-12	·	·	·	·
CCOC(=O)N1CCN(C(=O)c2cnn3c(C)c(Cc4ccc(C)cc4)c(C)nc23)CC1	1	0	-7	23293*	0	?
CCOc1ccc(-c2nc(CSc3nc(-c4cccc(OC)c4)cc(=O)[nH]3)c(C)o2)cc1	·	-13	·	·	·	·
Cc1ccc(CN(C(=O)c2cc3ccccc3oc2=O)C2CCS(=O)(=O)C2)cc1 (configuration not stated)	4	-13	-8	21783*	1	2
Cc1cc(=O)[nH]c(-n2nc(C)c(CCC(=O)Nc3nc4ccccc4s3)c2C)n1	·	-3	·	·	·	·
CCCc1nc2oc3c(NCCN4CCOCC4)ncnc3c2c2c1CCCC2	0	5	11	3833	-5	0
CCOc1ccccc1-n1nnnc1SCc1nc2ccccc2s1	-8	-6	-5	17496*	-3	-4
CC(O)=C(C#N)c1nc2ccccc2n1C	·	-9	·	·	·	·
